Experiment [1] in a line: compounds binding Alexa647 anti-His antibody – biochemical, small-molecule microarray, 635 nm fluorescence, artefact control for SMM control protein annotation, primary screen (AID 1128).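 Note: score merges feature fluorescence with signal-to-noise for each printed compound spot.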 The conditions noted are these: higher = more signal.
The subject of experiment [2] is Human papillomavirus type 1a E7 protein (residues 1-88). Nature of the experiment: HPV1a E7 small-molecule binders, primary screen, biochemical, small-molecule microarray, residues 1-88, 635 nm (AID 1129). The conditions noted are these: small-molecule microarray binding, fluorescence 635 nm; higher = more signal.
Experiment [3] concerns the target Focal adhesion kinase 1 (Homo sapiens) (UniProt Q05397). The experiment in a line: PTK2 protein binding on printed compound slides – biochemical, small-molecule microarray, 635/667 nm fluorescence, BSA, DTT, primary screen (AID 1130).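 Note: composite of spot emission at 667 nm and signal to noise over triplicate slides.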 The settings on record: 635 nm fluorescence, higher = more signal.
Experiment [4] has as its system Fibrinogen (Alexa647-labelled). The experiment in a line: Alexa647-fibrinogen binding to printed small molecules – biochemical, small-molecule microarray, 635/667 nm fluorescence, artefact control for SMM control-protein annotation, profiling panel (AID 1131).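 Note: z-score merges 667 nm fluorescence with per-spot signal-to-noise over triplicate slides.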 The settings on record: fibrinogen-A647 binding fluorescence, higher = more signal.
Experiment [5] concerns the target Follistatin (Homo sapiens) (UniProt P19883). The experiment in a line: FST protein binding to printed compounds – biochemical, small-molecule microarray, 635/667 nm fluorescence, primary screen (AID 1132). The conditions noted are these: 635 nm fluorescence, higher = more signal.
Experiment [6] addresses Fibroblast growth factor 2 (Homo sapiens) (UniProt P09038). Nature of the experiment: basic fibroblast growth factor binding to printed compounds – biochemical, small-molecule microarray, 635/667 nm fluorescence, primary screen (AID 1133). The conditions noted are these: FGF2, fluorescence 635/667, higher = more signal.
Experiment [7] in a line: JC-1 mitochondrial potential readout, lung cancer cells – cell-based, A549, JC-1 fluorescence, basal, 24 h, 100 nL, profiling panel (AID 1138).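 Note: A549 lung adenocarcinoma cells under basal conditions with no added stimulus; test concentration not given here.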 The conditions noted are these: higher = more signal.
A further experiment has as its system Lefty1. The experiment in a line: Lefty1 protein binding to printed compounds – biochemical, small-molecule microarray, 635/667 nm fluorescence, primary screen (AID 1139). The conditions noted are these: fluorescence 635/667, higher = more signal.
Experiment [8] has as its system wheat germ agglutinin (Triticum aestivum), Alexa647-labelled. Nature of the experiment: Alexa647-WGA lectin binding to printed small molecules – biochemical, small-molecule microarray, 635/667 nm fluorescence, artefact control for SMM control-protein annotation, profiling panel (AID 1140).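 Note: score merges 667 nm feature emission with signal to noise over triplicate slides.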 The conditions noted are these: WGA-A647 binding, 635 nm fluorescence, higher = more signal.

The target of experiment [9] is Luciferin 4-monooxygenase (Photinus pyralis) (UniProt P08659). Nature of the experiment: inhibition of purified Photinus pyralis luciferase – biochemical, luminescence, purified enzyme, 2006 set, primary screen (AID 1141).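 Note: cell-free assay with purified firefly luciferase at 100 ng per well in PBS; test concentration not given here.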 The settings on record: purified firefly luciferase, SteadyGlo luminescence, 30 min; higher = more signal, called active from +8 up or from −8 down.

Experiment [10] has as its system Wnt5a (protein binding on small-molecule microarray). The experiment in a line: small molecules binding Wnt5a protein – biophysical, small-molecule microarray, 635/667 nm fluorescence, primary screen (AID 1142).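 Note: fluorescence read at 667 nm with signal to noise per printed feature.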 The settings on record: 635 nm fluorescence, higher = more signal.
Experiment [11] can be described thus: ATP-based viability of Huh7 replicon cells – cell-based, CellTiter-Glo luminescence, basal, 48 h, cytotoxicity control for HCV replication inhibitor project, primary screen (AID 1143).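 Note: Huh7 hepatoma cells carrying a hepatitis C replication reporter with no stimulus; test concentration not given here.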 The conditions noted are these: higher = more signal, called active from +8 up or from −8 down. On the technique in general: In antiviral work, replicon cells carry a viral genome segment that copies itself.

The nature of experiment [12]: Pseudomonas biofilm growth suppression – PAO1 strain, BacTiter-Glo luminescence, LB-PBS, primary screen (AID 1144). The conditions noted are these: P. aeruginosa PAO1 biofilm, 12 h, higher = more signal.
The nature of experiment [13]: basal CRE-LacZ reporter activity in PC12 – cell-based, unstimulated, primary screen (AID 1145). The conditions noted are these: no forskolin, luminescence, 4.5 h, higher = more signal, called active from +8 up or from −8 down.
Experiment [14] is described as follows: forskolin-driven CRE-LacZ activity in PC12 – cell-based, CRE-LacZ reporter, forskolin-stimulated, primary screen (AID 1146).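 Note: PC12 cells with 6xCRE LacZ reporter stimulated by forskolin 10 µM; beta-galactosidase reporter signal reflecting CREB driven transcription.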 The settings on record: luminescence, 4.5 h, higher = more signal, called active from +8 up or from −8 down.
Experiment [15] addresses Streptavidin (Streptomyces avidinii) (UniProt P22629). The experiment in a line: compounds binding control protein streptavidin – biophysical, small-molecule microarray, 635/667 nm fluorescence, artefact control for SMM compound annotation, primary screen (AID 1147).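 Note: signal reflects streptavidin binding to arrayed compounds as a control protein.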 The conditions noted are these: higher = more signal.
The nature of experiment [16]: probe aInhba binding on compound microarray – biochemical, small-molecule microarray, 635/667 nm fluorescence, primary screen (AID 1148).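 Note: score merges 667nm spot fluorescence with signal-to-noise for antibody binding to printed compounds.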 The settings on record: higher = more signal.
Experiment [17] has as its target Torsin-1A (Homo sapiens) (UniProt O14656). The experiment in a line: TOR1A wild-type binding on microarray – cell lysate, small-molecule microarray, lysate, 635/667 nm, primary screen (AID 1149). The conditions noted are these: COS7 hTOR1A-WT lysate, 635 nm fluorescence, higher = more signal.
Experiment [18] shares this target. The experiment in a line: torsin A mutant lysate binding on microarrays – cell lysate, small-molecule microarray, COS7 lysate, 635/667 nm fluorescence, primary screen (AID 1150).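 Note: score pools 667 nm emission and signal to noise measuring lysate protein binding.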 The conditions noted are these: COS7 hTOR1A mutant lysate, 635 nm fluorescence, higher = more signal.
Experiment [19] deals with Sonic hedgehog protein (Shh). Nature of the experiment: Sonic hedgehog microarray binding compounds – biochemical, small-molecule microarray, 635/667 nm fluorescence, primary screen (AID 1151).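 Note: Shh protein binding to compounds spotted on small-molecule microarray slides; score combines spot fluorescence intensity with signal-to-noise across triplicate slides.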 The conditions noted are these: 635 nm fluorescence, higher = more signal.

The structures appear in SMILES notation. Calls of active or inactive are those of the source. Unless noted, the rule behind the calls is not given here.

Data on five compounds can be found in PubChem BioAssay.

Chain of Focal adhesion kinase 1 (Homo sapiens) (Q05397 whole entry, looked up): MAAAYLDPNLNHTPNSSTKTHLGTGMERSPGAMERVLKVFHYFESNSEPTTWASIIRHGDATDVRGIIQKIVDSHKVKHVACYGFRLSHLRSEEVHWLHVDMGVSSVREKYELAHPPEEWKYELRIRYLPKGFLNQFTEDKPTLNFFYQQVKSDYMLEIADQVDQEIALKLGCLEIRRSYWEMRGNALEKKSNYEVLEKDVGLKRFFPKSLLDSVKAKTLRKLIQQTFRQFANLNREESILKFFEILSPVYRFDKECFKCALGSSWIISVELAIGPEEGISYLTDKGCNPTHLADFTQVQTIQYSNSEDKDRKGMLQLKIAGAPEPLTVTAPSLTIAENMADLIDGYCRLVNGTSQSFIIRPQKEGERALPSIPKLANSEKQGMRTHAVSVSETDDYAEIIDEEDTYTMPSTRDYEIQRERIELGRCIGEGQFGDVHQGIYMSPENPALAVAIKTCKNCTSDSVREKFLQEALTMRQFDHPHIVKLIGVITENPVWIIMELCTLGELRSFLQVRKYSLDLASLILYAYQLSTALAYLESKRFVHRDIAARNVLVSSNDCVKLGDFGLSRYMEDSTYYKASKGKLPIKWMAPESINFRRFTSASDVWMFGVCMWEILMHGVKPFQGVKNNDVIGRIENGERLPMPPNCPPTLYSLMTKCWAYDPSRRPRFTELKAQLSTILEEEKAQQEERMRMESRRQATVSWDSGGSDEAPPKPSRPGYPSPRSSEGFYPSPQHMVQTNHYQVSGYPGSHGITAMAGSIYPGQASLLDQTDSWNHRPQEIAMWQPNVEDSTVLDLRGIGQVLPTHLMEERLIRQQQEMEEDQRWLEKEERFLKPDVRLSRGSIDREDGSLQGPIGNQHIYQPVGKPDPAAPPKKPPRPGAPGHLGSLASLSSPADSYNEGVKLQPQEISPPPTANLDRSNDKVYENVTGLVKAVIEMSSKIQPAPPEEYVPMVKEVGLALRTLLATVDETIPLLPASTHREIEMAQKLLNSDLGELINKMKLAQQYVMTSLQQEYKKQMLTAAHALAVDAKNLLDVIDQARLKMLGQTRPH
Chain of Follistatin (Homo sapiens) (P19883 whole entry, looked up): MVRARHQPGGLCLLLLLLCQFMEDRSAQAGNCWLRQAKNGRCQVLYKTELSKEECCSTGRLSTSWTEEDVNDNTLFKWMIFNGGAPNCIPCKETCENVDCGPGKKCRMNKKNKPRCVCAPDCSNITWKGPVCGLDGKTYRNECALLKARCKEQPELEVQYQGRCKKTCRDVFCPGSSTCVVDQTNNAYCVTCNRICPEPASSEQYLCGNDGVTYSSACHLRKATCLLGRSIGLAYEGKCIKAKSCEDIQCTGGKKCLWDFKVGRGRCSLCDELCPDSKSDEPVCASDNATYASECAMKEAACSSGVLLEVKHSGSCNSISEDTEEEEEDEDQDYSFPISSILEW
Chain of Streptavidin (Streptomyces avidinii) (P22629 whole entry, looked up): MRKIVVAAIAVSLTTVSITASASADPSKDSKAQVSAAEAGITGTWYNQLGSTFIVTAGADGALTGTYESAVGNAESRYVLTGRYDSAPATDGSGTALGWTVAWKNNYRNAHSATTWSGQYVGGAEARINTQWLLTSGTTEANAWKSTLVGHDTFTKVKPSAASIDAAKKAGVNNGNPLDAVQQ
Chain of Fibroblast growth factor 2 (Homo sapiens) (P09038 whole entry, looked up): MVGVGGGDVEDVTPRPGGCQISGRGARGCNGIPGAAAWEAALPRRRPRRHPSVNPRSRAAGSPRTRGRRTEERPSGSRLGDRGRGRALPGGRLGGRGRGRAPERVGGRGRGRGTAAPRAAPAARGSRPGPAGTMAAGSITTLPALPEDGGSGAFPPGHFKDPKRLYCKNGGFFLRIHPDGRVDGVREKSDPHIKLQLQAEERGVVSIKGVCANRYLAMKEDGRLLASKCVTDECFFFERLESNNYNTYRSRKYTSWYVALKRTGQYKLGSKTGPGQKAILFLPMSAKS
Chain of Luciferin 4-monooxygenase (Photinus pyralis) (P08659 whole entry, looked up): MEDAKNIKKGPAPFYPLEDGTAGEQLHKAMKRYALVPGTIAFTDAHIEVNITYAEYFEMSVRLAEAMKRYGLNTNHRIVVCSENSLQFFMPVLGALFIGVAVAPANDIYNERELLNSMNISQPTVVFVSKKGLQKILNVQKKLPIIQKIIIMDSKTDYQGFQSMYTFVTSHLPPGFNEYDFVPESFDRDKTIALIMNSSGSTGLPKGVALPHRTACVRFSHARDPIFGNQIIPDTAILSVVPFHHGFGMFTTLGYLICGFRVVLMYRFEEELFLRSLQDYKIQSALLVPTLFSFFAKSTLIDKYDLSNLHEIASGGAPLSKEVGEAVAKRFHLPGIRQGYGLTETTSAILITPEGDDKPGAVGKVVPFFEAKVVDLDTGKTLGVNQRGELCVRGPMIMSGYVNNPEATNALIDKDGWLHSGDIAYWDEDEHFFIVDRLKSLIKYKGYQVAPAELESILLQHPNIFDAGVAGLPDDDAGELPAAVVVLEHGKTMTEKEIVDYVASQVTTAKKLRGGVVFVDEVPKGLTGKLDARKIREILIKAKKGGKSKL
Chain of Torsin-1A (Homo sapiens) (O14656 whole entry, looked up): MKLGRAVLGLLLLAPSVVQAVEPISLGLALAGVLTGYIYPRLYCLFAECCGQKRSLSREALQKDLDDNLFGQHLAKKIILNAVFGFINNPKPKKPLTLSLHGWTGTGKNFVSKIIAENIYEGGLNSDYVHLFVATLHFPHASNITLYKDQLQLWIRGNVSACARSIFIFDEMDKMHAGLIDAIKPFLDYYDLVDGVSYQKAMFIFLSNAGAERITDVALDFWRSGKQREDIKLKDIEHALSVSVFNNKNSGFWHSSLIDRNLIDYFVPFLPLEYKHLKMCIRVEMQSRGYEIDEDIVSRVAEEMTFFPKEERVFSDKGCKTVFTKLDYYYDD

As to `[N-]=[N+]=NCc1ccccc1C[C@]1(C(=O)N2CCCCC2)N=C(c2ccc(OCCCO)cc2)O[C@H]1c1ccccc1CN=[N+]=[N-]`, the composite z-score in [1] was 0.538; in [2], 1.21; in experiment [3], 0.652; in [4], 0.947; in experiment [5] it was 1.04; in experiment [6] it was -0.369. The composite z-score stood at 0.453 in the experiment with Lefty1; 0.59 in experiment [8]; 0.129 in [10]; 0.995 in [15]; 0.233 in experiment [16]; 0.064 in the experiment with Torsin-1A (Homo sapiens) [17]. In addition, the composite z-score is 0.741 with Torsin-1A (Homo sapiens) [18] and -0.0292 in experiment [19]. Also, the z-score was -0.0989 in experiment [7]; -1.02 (inactive) in [9]; -4.48 (inactive) in experiment [11]; 0.447 (inactive) in experiment [12]; 1.88 (inactive) in [13]; 0.102 (inactive) in [14].
For `O=C1C2C=CC(C(O)c3ccccc3)N(n3cnnc3)C2C(=O)N1Cc1ccccc1` (stereo not given), the composite z-score in experiment [1] is 0.0968; in experiment [2], 0.561; in experiment [3], 0.321; in [4] it was 0.249; in experiment [5], 0.438; in [6] it was -0.0128. Also, the composite z-score in the experiment with Lefty1 was -0.497; in [8], -0.164; in experiment [10], 0.068; in experiment [15], 0.266; in experiment [16], 0.241; with Torsin-1A (Homo sapiens) [17], 0.148. Further, the composite z-score is -0.457 with Torsin-1A (Homo sapiens) [18] and -0.189 in experiment [19]. In addition, the z-score in experiment [7] is 0.348; in experiment [9] it was -1.55 (inactive); in experiment [11], 0.455 (inactive); in [12] it was -1.43 (inactive); in experiment [13], 0.822 (inactive); in experiment [14] it was -0.5 (inactive).
With `COC(=O)C(CC#Cc1ccc2c(c1)[C@]1(C(=O)N2)[C@H](C(=O)N2CCCCCCC2)[C@H]2C(=O)O[C@H](c3ccccc3)[C@H](c3ccccc3)N2[C@@H]1c1ccc(O)cc1)C(=O)OC`, the composite z-score was -0.231 in experiment [1]; -1.54 in experiment [2]; -0.222 in experiment [3]; -2.05 in experiment [4]; -0.408 in [5]; -1.1 in [6]. For the same compound, the composite z-score was -0.227 in the experiment with Lefty1; -1.42 in [8]; -0.593 in experiment [10]; -1.01 in [15]; 0.539 in experiment [16]; -0.998 in the experiment with Torsin-1A (Homo sapiens) [17]. The composite z-score is -0.529 in the experiment with Torsin-1A (Homo sapiens) [18] and -0.657 in [19]. The z-score in experiment [7] was -1.03; in experiment [9], -0.269 (inactive); in [11] it was -4.23 (inactive); in experiment [12], 0.144 (inactive); in [13] it was 0.0736 (inactive); in experiment [14] it was -0.928 (inactive).
With `CCOC(=O)C1=C[C@@H](c2ccccc2)N(S(=O)(=O)c2ccc(C)cc2)[C@H]1c1ccc(F)cc1`, the composite z-score in experiment [1] was determined as 0.986; in experiment [2], 1.14; in experiment [3], 1.23; in experiment [4], 0.995; in experiment [5], 1.06; in [6], 0.47. The composite z-score in the experiment with Lefty1 stood at 0.207; in [8], 1.08; in experiment [10], 0.0679; in experiment [15], 0.95; in experiment [16] it was 0.225; in the experiment with Torsin-1A (Homo sapiens) [17] it was 0.347. Further, the composite z-score with Torsin-1A (Homo sapiens) [18] was 0.431; in experiment [19], 0.488. Further, the z-score in experiment [7] was 0.994; in experiment [9], 1.54 (inactive); in experiment [11], -3.77 (inactive); in experiment [12], 0.449 (inactive); in experiment [13], -0.826 (inactive); in experiment [14] it was -0.552 (inactive).
With `COc1ccc([Si](C)(C)[C@@H]2[C@@H](CCO)O[C@]3(C(=O)N(Cc4ccccc4)c4ccccc43)[C@H]2C)cc1`, the composite z-score in experiment [1] is 1.42; in [2], 0.319; in experiment [3], 0.331; in experiment [4], -0.153; in experiment [5], 0.32; in [6], 1.21. Also, the composite z-score is 0.32 with Lefty1; -0.139 in experiment [8]; -0.0721 in [10]; -0.155 in [15]; 1 in [16]; -0.239 with Torsin-1A (Homo sapiens) [17]. The composite z-score in the experiment with Torsin-1A (Homo sapiens) [18] was -0.283; in experiment [19], 0.0843. Besides, the z-score in experiment [7] was -0.234; in experiment [9], -0.238 (inactive); in [11], -1.98 (inactive); in [12], 0.773 (inactive); in experiment [13], 0.0352 (inactive); in experiment [14] it was -0.46 (inactive).
